# Several values for one entry are separate records, joined by “and”; a condition that tells them apart may be missing. Equal entries are not always repeated. Inconclusive results are not listed. Activity calls are given as the source filed them.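 How the source made its calls, unless noted: active means normalized viability below 100% at a tested concentration; inactive means the rest.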
# What was measured:
# [1] = viability loss in pontine glioma line – cell-based, SU-DIPG-XVII, MIPE5.0, CellTiter-Glo, qHTS, dose response (AID 1347060; cut-off not given, nearly all actives have AC50 up to about 26 µM;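 on AC50: cells exposed to compound for 48 hours before viability readout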); details: CellTiter-Glo ATP luminescence
# [2] = viability loss in pontine glioma line – cell-based, SU-DIPG-IV, MIPE4.0, CellTiter-Glo, qHTS, dose response (AID 1347063; cut-off not given, nearly all actives have AC50 up to about 30 µM;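 further: compound exposure lasted 48 hours before the viability readout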); details: CellTiter-Glo ATP luminescence
# [3] = viability loss in pontine glioma line – cell-based, SU-DIPG-XIII, MIPE5.0, CellTiter-Glo, qHTS, dose response (AID 1347064; cut-off not given, nearly all actives have AC50 up to about 23 µM;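 on AC50: cells exposed to compound for 48 hours before the viability read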); details: CellTiter-Glo ATP luminescence
# [4] = viability loss in pontine glioma line – cell-based, SU-DIPG-XXV, MIPE5.0, CellTiter-Glo, qHTS, dose response (AID 1347065; cut-off not given, nearly all actives have AC50 up to about 26 µM;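 further: cells exposed to compound for 48 hours before ATP readout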); details: CellTiter-Glo ATP luminescence
# [5] = JHH-DIPG-1 glioma cell viability, MIPE5.0 library, CellTiter-Glo luminescence, qHTS (AID 1347067; cut-off not given, nearly all actives have AC50 up to about 26 µM;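 further: cells exposed to compound for 48 hours before readout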); details: JHH-DIPG-1 glioma viability, CellTiter-Glo ATP luminescence
# [6] = growth inhibition of DIPG cells – cell-based, MIPE5.0 library, qHTS (AID 1347068; cut-off not given, nearly all actives have IC50 up to about 30 µM;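 on IC50: cells exposed to compound for 48 hours before viability readout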); details: SU-DIPG-XXV viability
# [7] = viability loss with induced miR-34 in A549 – imaging, A549 dox-inducible miR-34, nuclei and caspase counts, primary screen (AID 1347080;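 active means compounds whose cell count with miR-34 switched on is under 0.7 times the count with it off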); details: A549 miR-34 inducible, Hoechst nuclei count, 48 h
# [8] = compounds altering HSF1 focus formation in cells – imaging, Selleck Cancer Library (AID 1347162; in the data active means plate-normalised HSF1 focus index below about 0.46); details: human cells, HSF1 nuclear foci imaging, at 10 µM; SSMD: measured here: HSF1 foci SSMD mean; cell count: measured here: cell number; plate-normalised HSF1 focus index: stronger effect = lower value
# [9] = MELAS cybrid and Rieske KO viability enhancers – cell-based, MELAS cybrids, Rieske KO mouse fibroblasts, CellTiter-Glo, primary screen (AID 1508586;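 active means mean z-score across replicates of 1.96 or higher in either the MELAS or the Rieske mutant cell line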;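 further: z relative to plate mean and SD of compound and empty wells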); details: low glucose
# [10] = drug combination growth inhibition, ovarian cancer – cell-based, oncology-focused library, rucaparib conditional, profiling panel (AID 1508598); details: patient-derived ovarian cancer cells, CellTiter-Glo viability, 144 h, stronger effect = lower value
# [11] = growth inhibition of DIPG cells – cell-based, MIPE4.0 library, CellTiter-Glo luminescence, qHTS (AID 1347066; cut-off not given, nearly all actives have AC50 up to about 30 µM;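 further: cells exposed to compound for 48 hours before readout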); details: SU-DIPG-VI viability, CellTiter-Glo ATP luminescence
# [12] = stronger effect = lower value, cell number ratio, induced over uninduced
# [13] = measured here: relative caspase fold change +Dox/-Dox
# [14] = measured here: total cells with miR-34 induction, stronger effect = lower value
# [15] = measured here: total cells without miR-34 induction
# [16] = MELAS cybrid survival, CellTiter-Glo 48 h, stronger effect = higher value
# [17] = Rieske KO mouse fibroblast survival, CellTiter-Glo 72 h
# [18] = at 0.000305 µM, OCI-C5x cells, with rucaparib 10 µM, 100% = cells with rucaparib alone
# [19] = at 0.000305 µM, OCI-C5x cells, without rucaparib
# [20] = at 0.000305 µM, OCI-P5x cells, with rucaparib 20 µM, 100% = cells with rucaparib alone
# [21] = at 0.000305 µM, OCI-P5x cells, without rucaparib
# [22] = at 0.00122 µM, OCI-C5x cells, with rucaparib 10 µM, 100% = cells with rucaparib alone
# [23] = at 0.00122 µM, OCI-C5x cells, without rucaparib
# [24] = at 0.00122 µM, OCI-P5x cells, with rucaparib 20 µM, 100% = cells with rucaparib alone
# [25] = at 0.00122 µM, OCI-P5x cells, without rucaparib
# [26] = at 0.00488 µM, OCI-C5x cells, with rucaparib 10 µM, 100% = cells with rucaparib alone
# [27] = at 0.00488 µM, OCI-C5x cells, without rucaparib
# [28] = at 0.00488 µM, OCI-P5x cells, with rucaparib 20 µM, 100% = cells with rucaparib alone
# [29] = at 0.00488 µM, OCI-P5x cells, without rucaparib
# [30] = at 0.0195 µM, OCI-C5x cells, with rucaparib 10 µM, 100% = cells with rucaparib alone
# [31] = at 0.0195 µM, OCI-C5x cells, without rucaparib
# [32] = at 0.0195 µM, OCI-P5x cells, with rucaparib 20 µM, 100% = cells with rucaparib alone
# [33] = at 0.0195 µM, OCI-P5x cells, without rucaparib
# [34] = at 0.0781 µM, OCI-C5x cells, with rucaparib 10 µM, 100% = cells with rucaparib alone
# [35] = at 0.0781 µM, OCI-C5x cells, without rucaparib
# [36] = at 0.0781 µM, OCI-P5x cells, with rucaparib 20 µM, 100% = cells with rucaparib alone
# [37] = at 0.0781 µM, OCI-P5x cells, without rucaparib
# [38] = at 0.313 µM, OCI-C5x cells, with rucaparib 10 µM, 100% = cells with rucaparib alone
# [39] = at 0.313 µM, OCI-C5x cells, without rucaparib
# [40] = at 0.313 µM, OCI-P5x cells, with rucaparib 20 µM, 100% = cells with rucaparib alone
# [41] = at 0.313 µM, OCI-P5x cells, without rucaparib
# [42] = at 1.25 µM, OCI-C5x cells, with rucaparib 10 µM, 100% = cells with rucaparib alone
# [43] = at 1.25 µM, OCI-C5x cells, without rucaparib
# [44] = at 1.25 µM, OCI-P5x cells, with rucaparib 20 µM, 100% = cells with rucaparib alone
# [45] = at 1.25 µM, OCI-P5x cells, without rucaparib
# [46] = at 5 µM, OCI-C5x cells, with rucaparib 10 µM, 100% = cells with rucaparib alone
# [47] = at 5 µM, OCI-C5x cells, without rucaparib
# [48] = at 5 µM, OCI-P5x cells, with rucaparib 20 µM, 100% = cells with rucaparib alone
# [49] = at 5 µM, OCI-P5x cells, without rucaparib
smiles,measurement,setting,value
Cc1ccc(F)c(NC(=O)Nc2ccc(-c3cccc4[nH]nc(N)c34)cc2)c1,AC50,[1],14800 nM (active)
same,AC50,[2],14800 nM (active)
same,AC50,[3],7420 nM (active)
same,AC50,[4],8330 nM (active)
same,AC50,[5],1050 nM (active)
same,IC50,[6],18600 nM (active)
same,fold change,[7]; [12],0.905 (inactive)
same,fold change,[7]; [13],0.989
same,cell count,[7]; [14],2590
same,cell count,[7]; [15],2860
same,SSMD,[8],4.01
same,cell count,[8],6540
same,plate-normalised HSF1 focus index,[8],1.21 (inactive)
same,z-score,[9]; [16],-0.438 (inactive)
same,z-score,[9]; [17],0.36
same,viability,[10]; [18],110% (inactive)
same,viability,[10]; [19],114% (inactive)
same,viability,[10]; [20],85.4% (active)
same,viability,[10]; [21],19.5% (active)
same,viability,[10]; [22],108% (inactive)
same,viability,[10]; [23],112% (inactive)
same,viability,[10]; [24],81.6% (active)
same,viability,[10]; [25],16.8% (active)
same,viability,[10]; [26],119% (inactive)
same,viability,[10]; [27],112% (inactive)
same,viability,[10]; [28],96.5% (active)
same,viability,[10]; [29],97.7% (active)
same,viability,[10]; [30],110% (inactive)
same,viability,[10]; [31],119% (inactive)
same,viability,[10]; [32],108% (inactive)
same,viability,[10]; [33],97.3% (active)
same,viability,[10]; [34],111% (inactive)
same,viability,[10]; [35],110% (inactive)
same,viability,[10]; [36],103% (inactive)
same,viability,[10]; [37],102% (inactive)
same,viability,[10]; [38],113% (inactive)
same,viability,[10]; [39],107% (inactive)
same,viability,[10]; [40],91.5% (active)
same,viability,[10]; [41],90.2% (active)
same,viability,[10]; [42],112% (inactive)
same,viability,[10]; [43],123% (inactive)
same,viability,[10]; [44],99.2% (active)
same,viability,[10]; [45],87.8% (active)
same,viability,[10]; [46],83.6% (active)
same,viability,[10]; [47],145% (inactive)
same,viability,[10]; [48],14.3% (active)
same,viability,[10]; [49],35.5% (active)
C[C@H]1[C@H](O)O[C@@H]2O[C@@]3(C)CC[C@H]4[C@H](C)CC[C@@H]1[C@@]24OO3,AC50,[1],2950 nM (active)
same,AC50,[2],2960 nM (active)
same,AC50,[3],4680 nM (active)
same,AC50,[4],7420 nM (active)
same,outcome,[11],inactive
COc1c(OCCCN2CCOCC2)ccc2c3n(c(=NC(=O)c4cnc(N)nc4)nc12)CCN3,AC50,[1],270 nM (active)
same,AC50,[2],102 nM (active)
same,AC50,[3],270 nM (active)
same,AC50,[4],95.9 nM (active)
same,AC50,[11],45.7 nM (active)
same,AC50,[5],191 nM (active)
same,IC50,[6],382 nM (active)
C/C(O)=C(\C#N)C(=O)Nc1ccc(C(F)(F)F)cc1,outcome,[1],inactive
same,outcome,[2],inactive
same,outcome,[3],inactive
same,outcome,[4],inactive
same,outcome,[11],inactive
same,outcome,[5],inactive
same,outcome,[6],inactive
N#Cc1c(NC(=O)c2cccc3ccccc23)sc2c1CCCC2,AC50,[1],372 nM (active)
same,AC50,[2],418 nM (active)
same,AC50,[3],1320 nM (active)
same,AC50,[4],833 nM (active)
same,outcome,[11],inactive
same,AC50,[5],263 nM (active)
same,IC50,[6],235 nM (active)
same,fold change,[7]; [12],1.02 (inactive)
same,fold change,[7]; [13],0.427
same,cell count,[7]; [14],1320
same,cell count,[7]; [15],1290
same,z-score,[9]; [16],-0.44 (inactive) and 1.09 (inactive)
same,z-score,[9]; [17],0.237 and -1.54
same,viability,[10]; [18],117% (inactive)
same,viability,[10]; [19],105% (inactive)
same,viability,[10]; [20],96% (active)
same,viability,[10]; [21],102% (inactive)
same,viability,[10]; [22],129% (inactive)
same,viability,[10]; [23],120% (inactive)
same,viability,[10]; [24],95.3% (active)
same,viability,[10]; [25],109% (inactive)
same,viability,[10]; [26],113% (inactive)
same,viability,[10]; [27],109% (inactive)
same,viability,[10]; [28],102% (inactive)
same,viability,[10]; [29],97.3% (active)
same,viability,[10]; [30],108% (inactive)
same,viability,[10]; [31],116% (inactive)
same,viability,[10]; [32],98.6% (active)
same,viability,[10]; [33],103% (inactive)
same,viability,[10]; [34],118% (inactive)
same,viability,[10]; [35],109% (inactive)
same,viability,[10]; [36],97.5% (active)
same,viability,[10]; [37],102% (inactive)
same,viability,[10]; [38],119% (inactive)
same,viability,[10]; [39],110% (inactive)
same,viability,[10]; [40],105% (inactive)
same,viability,[10]; [41],100% (inactive)
same,viability,[10]; [42],72.9% (active)
same,viability,[10]; [43],106% (inactive)
same,viability,[10]; [44],65.1% (active)
same,viability,[10]; [45],34.2% (active)
same,viability,[10]; [46],49.6% (active)
same,viability,[10]; [47],64.5% (active)
same,viability,[10]; [48],58.3% (active)
same,viability,[10]; [49],18.2% (active)
COc1ccc(-c2ccc3c(N4CCOC[C@@H]4C)nc(N4CCOC[C@@H]4C)nc3n2)cc1CO,AC50,[1],209 nM (active)
same,AC50,[2],9.35 nM (active)
same,AC50,[3],661 nM (active)
same,AC50,[4],105 nM (active)
same,AC50,[5],59 nM (active)
same,SSMD,[8],-0.138
same,cell count,[8],7120
same,plate-normalised HSF1 focus index,[8],0.995 (inactive)
same,viability,[10]; [18],112% (inactive)
same,viability,[10]; [19],106% (inactive)
same,viability,[10]; [20],87.2% (active)
same,viability,[10]; [21],93% (active)
same,viability,[10]; [22],122% (inactive)
same,viability,[10]; [23],105% (inactive)
same,viability,[10]; [24],94.9% (active)
same,viability,[10]; [25],92.8% (active)
same,viability,[10]; [26],124% (inactive)
same,viability,[10]; [27],119% (inactive)
same,viability,[10]; [28],90.3% (active)
same,viability,[10]; [29],91% (active)
same,viability,[10]; [30],116% (inactive)
same,viability,[10]; [31],106% (inactive)
same,viability,[10]; [32],72.9% (active)
same,viability,[10]; [33],62.8% (active)
same,viability,[10]; [34],71.2% (active)
same,viability,[10]; [35],55.7% (active)
same,viability,[10]; [36],43.6% (active)
same,viability,[10]; [37],24.2% (active)
same,viability,[10]; [38],47.2% (active)
same,viability,[10]; [39],48.1% (active)
same,viability,[10]; [40],34.3% (active)
same,viability,[10]; [41],17% (active)
same,viability,[10]; [42],54.1% (active)
same,viability,[10]; [43],47.3% (active)
same,viability,[10]; [44],30.6% (active)
same,viability,[10]; [45],22.6% (active)
same,viability,[10]; [46],48% (active)
same,viability,[10]; [47],47.3% (active)
same,viability,[10]; [48],26.9% (active)
same,viability,[10]; [49],20.8% (active)

# Source: PubChem BioAssay
